Most compounds without a hit are left out; they make up all but 3% or so of the library.
SARS PLpro yeast-1: blocks SARS-CoV papain-like protease in a yeast assay | actives 0.19% (n = 330,000) | Potency, µM (series often up to 32.9 µM), for inactives: top-dose activity, positive = growth rescue, most hits filed as activators | AID 485353 | S. cerevisiae expressing SARS-CoV PLpro, growth rescue; calls by dose curve; further: potency means the concentration at half of the fitted maximal effect; 0% is about no effect; nearly all actives have a fitted effect of over 55% in size
Sm TGR inh: S. mansoni TGR enzyme inhibition; Q962Y6; purified TGR, DTNB reduction, TNB absorbance 405 nm; Potency, µM (highest dose often 114 µM), inactives show top-dose activity change, negative = inhibition, usual class: inhibitors; actives 3% (n = 360,000); active means well fitted inhibition curve with a large enough effect; inconclusive means small, poorly fitted or top-dose-only effect; inactive means no such curve, though single readings can be large or run the other way; further: potency means the concentration at half of the fitted maximal effect; on the % scale 0 is the no-effect control and ±100 the full control effect; nearly all actives have a fitted effect of over 60% in size
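TGR 20 nM + NADPH 100 uM (dispensed conc.), cpd preinc 15 min RT; start with NADPH (500 uM addition) then DTNB (15 mM addition). Kinetic TNB absorbance, 405 nm filter. Four-parameter Hill fit across titration.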
SARS PLpro yeast-2: Inhibits SARS-CoV PLP in yeast, hit validation. shares compounds with SARS PLpro yeast-1. AID 652038. calls only. yeast expressing SARS-CoV PLpro, growth phenotype rescue. actives 19% (n = 1,000); call rule not given here
The depositor's hits bear a star; i = inactive; u = inconclusive; x = not tested or not shown; + = active, no number; [ ] = another dose, or the depositor's remark.

SMILES | SARS PLpro yeast-1 | Sm TGR inh | SARS PLpro yeast-2
Fc1ccc(C2=Nc3cccc4cccc(c34)N2)cc1 | 1% | x | x
COC(=O)c1sc2cccc(F)c2c1S(=O)(=O)Nc1cc(OC)cc(OC)c1 | x | 8% | x
Oc1c(C(Nc2ccccn2)c2cccnc2)cc(Cl)c2cccnc12 (centres undefined) | 2.5µM* | 4.5µM* | i
CC(C(=O)NCc1ccccc1)N1Cc2ccccc2C1=O (centres undefined) | x | 3% | x
O=C1CC(SCCO)C(=O)N1c1ccc(Oc2ccccc2)cc1 (centres undefined) | -29% | u | x
O=C(Nc1cccc(F)c1)c1ccc2c(c1)N(Cc1ccccc1)C(=O)c1ccccc1S2(=O)=O | x | 1% | x
NC(=S)N/N=C\c1c2ccccc2cc2ccccc12 | 14µM* | -16% | i
COc1cc(NS(=O)(=O)c2ccc(NC(=O)COc3ccc(C)cc3)cc2)nc(OC)n1 | 11µM* | -8% | i
Cc1ccc(N=C2C(=S)N(c3ccc(C)cc3)C(=N)N2/N=C/c2ccc(Cl)cc2)cc1 | 11µM* | -24% | +
COc1ccc(C2=NNC(=O)CC2)cc1 | u | -11% | i
CCCCN(CC)CCCNC(=O)c1sc2nc(C)cc(C)c2c1-n1cccc1 | x | 4% | x
O=C(CC(NC(=O)c1ccccc1)c1ccccc1)Nc1cccc2ccccc12 (centres undefined) | u | -16% | i
C=C(C)Cn1c(SCC(=O)Nc2ccccc2C)nc2sc3c(c2c1=O)CCCC3 | x | -4% | x
O=C(N=C1SCC(=O)N1c1ccccc1)c1ccco1 | u | 1% | i
CCCCn1c(N)c(N(CC)C(=O)c2cc(S(=O)(=O)N3CCCCCC3)ccc2OC)c(=O)[nH]c1=O | u | -5% | i
CCOC(=O)CSc1nnc(C)c(=O)[nH]1 | 4% | 6% | x
CCc1ccccc1NC(=O)N1CCOc2ccccc21 | x | -8% | x
Cc1ccccc1C(=O)Nc1ccccc1C(=O)OCc1cc(=O)n2ccsc2n1 | x | 0% | x
O=C(CSc1nccn1Cc1ccccc1)NCc1ccccc1Cl | x | 2% | x
CCS(=O)(=O)c1nc(S(=O)(=O)c2ccc(C)cc2)c(N2CC(C)OC(C)C2)s1 (centres undefined) | -3% | -20% | x
CCC(=O)N1c2ccccc2CC1C(=O)NCCc1ccc(Cl)cc1 (centres undefined) | x | 5% | x
O=C(NCc1ccc2c(c1)OCO2)c1ccc(Cl)nc1 | 1% | 10% | x
CC(C)CNC(=O)c1cc([N+](=O)[O-])ccc1N1CCOCC1 | u | 2% | i
COC(=O)c1sc(N)c(C(=O)OC)c1COC(=O)c1c(C)noc1C | 10% | -8% | x
O=C(c1cnn2c(C(F)(F)F)cc(-c3ccco3)nc12)N1CCCCCC1 | 5% | u | x
SMILES | SARS PLpro yeast-1 | Sm TGR inh | SARS PLpro yeast-2
Cc1ccccc1CS(=O)(=O)c1ccc(C(=O)N2CCOCC2)cc1[N+](=O)[O-] | 1% | u | x
Cc1cc(-c2ccc(S(=O)(=O)Nc3cccc(Cl)c3C)cc2)on1 | x | 3% | x
COC(=O)c1sccc1S(=O)(=O)N(CC(=O)Nc1cc(C)ccc1C)c1ccc(C)c(C)c1 | x | -9% | x
COc1ccccc1-c1noc(-c2ccc(NCc3ccco3)c([N+](=O)[O-])c2)n1 | x | 2% | x
CC(C)CCn1c(=O)c2cccnc2n(CC(=O)Nc2ccccc2F)c1=O | x | 2% | x
COCCn1nnnc1C(c1cc2cc(C)ccc2[nH]c1=O)N1CCCCCC1 (centres undefined) | 2% | u | x
CCSc1ccccc1C(=O)N1CCN(c2ccccc2F)CC1 | u | 3% | i
COCCNC(=S)N/N=C(\C)c1ccc2cc(OC)ccc2c1 | 8.9µM* | -11% | i
O=C(Nc1cc2ccc(O)cc2oc1=O)c1ccccc1 | x | 6% | x
Cn1ncc(Cl)c1C(=O)N/N=C/c1ccccn1 | u | -9% | +
COc1ccc(C(=O)N2CCN(Cc3cc(OC)c(O)c(OC)c3)CC2)cc1OC | 20µM* | 8.9µM* | i
O=C(N/N=C/c1ccccc1OC(F)F)c1cc(-c2ccncc2)nc2ccccc12 | 13µM* | -1% | +
Cc1ccccc1NC(=O)C(C)OC(=O)CNS(=O)(=O)c1ccc(C#N)cc1 (centres undefined) | u | 12% | i
Cc1c(O)c2cccnc2[nH]c1=O | 3.5µM* | 1% | i
Cc1ccc(C2=Nc3ccccc3N(CC(=O)NCc3ccccc3Cl)C(=O)C2)cc1C | x | 2% | x
N#C/C(=C(/O)CCl)c1nc(-c2ccccc2)cs1 | -1% | u | x
Cc1ccc(C(=O)Nc2nc(-c3ccccc3)c(-c3ccccc3)o2)cc1 | 10µM* | -5% | +
Clc1ccc(/C=N/NC(=Nc2ccccc2)c2ccccn2)c(Cl)c1 | 0% | -7% | x
COc1ccccc1CNC(=O)c1ccc(N2CCCC2)c(NC(=O)NCc2ccccc2)c1 | x | 6% | x
Cc1onc(-c2ccccc2)c1C(=O)NC(=S)NNC(=O)c1ccc(O)cc1O | 14µM* | -2% | +
O=C(COc1ccc(F)c(Cl)c1)N1CCN(c2ccccn2)CC1 | u | -9% | i
O=C1/C(=C/c2cccnc2)SC(=S)N1CC1CCCO1 (centres undefined) | -1% | -10% | x
COc1ccc(C(Nc2ccccn2)c2oc(CO)cc(=O)c2O)cc1 (centres undefined) | 11µM* | 2.8µM* | i
COc1cc(C(c2oc(CO)cc(=O)c2O)c2oc(CO)cc(=O)c2O)cc(OC)c1OC | u | -26% | i
CC(C)(O)C#Cc1ccc([C@@H]2C[C@H]3CN(c4ccccc4)C(=O)[C@]34CCCN24)s1 | 0% | -35%[57.1 µM] | x
SMILES | SARS PLpro yeast-1 | Sm TGR inh | SARS PLpro yeast-2
CCC(=O)NC(c1ccccc1OC)c1ccc2cccnc2c1O (centres undefined) | u | -16% | +
N#CC1=C(N)Oc2cc3ccccc3cc2C1c1cccnc1 (centres undefined) | 14% | u | x
CCN(CC)S(=O)(=O)c1cccc(C(=O)N/N=C(\C)c2ccc(O)cc2O)c1 | 3.5µM* | -1% | i
COC(=O)c1sc(=S)sc1C(=O)OC | 6.3µM* | -23% | u
O=C(CC1N=C2c3ccccc3N=C(SCc3ccccc3Cl)N2C1=O)NCCc1ccccc1 (centres undefined) | x | 6% | x
CN(C)C(Cc1ccccc1)C(=O)c1ccc(-c2ccccc2)cc1 (centres undefined) | 3.2µM* | -24% | i
O=C(CSc1nnc(-c2ccncc2)n1Cc1ccco1)Nc1cccc(O)c1 | 0% | -10% | x
COc1ccc(CNC(=O)c2cc(C)nc3c2c(C)nn3-c2cccc(Cl)c2C)cc1 | x | 8% | x
O=C(Nc1ccc(Br)cc1)c1cccn1-c1ncc(C(F)(F)F)cc1Cl | u | -18% | i
CCN(CC)S(=O)(=O)c1cccc(C(=O)N/N=C/c2ccc(O)c(O)c2O)c1 | 5µM* | u | +
CCCCCCO | 11µM* | -25% | i
C=CCn1c(SCC(=O)Nc2cc(C)ccc2OC)nnc1-c1ccco1 | u | -15% | i
CCOC(=O)C1CCCN(S(=O)(=O)c2csc(C(N)=O)c2)C1 (centres undefined) | x | 1% | x
COc1cccc(-c2nc(SCc3cc(=O)c4ccc(C)c(C)c4[nH]3)n[nH]2)c1 | x | 16% | x

From PubChem BioAssay
